“And” between values parts separate entries of the source, which are not always exact repeats. Equal values may be shown once. Values without a mark were called inactive. Results filed as inconclusive are left out. Entries that show only a call come without a potency. The source made the active and inactive calls. The call rests on the fitted dose curve; in most records, active means well fitted curve in the direction sought with a large enough effect; inconclusive means small, poorly fitted or top-dose-only effect, or another doubt; inactive means no such curve, though single readings can be large; an effect the other way counts as inactive or inconclusive.
Columns and labels:
[1] = system: Zika virus NS2B-NS3 protease; assay: Primary screen GU AMC qHTS for Zika virus inhibitors (AID 1347154); further: nearly all actives have a fitted effect of over 70% in size
In short: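 Unlinked Zika NS2B hydrophilic domain/NS3 protease domain noncovalent complex (25 nM final) in 10 mM Tris-HCl pH 8.0, 0.01% Tween 20, with AMC peptide substrate. Fluorescence (ex 340, em 450 nm) change over 15 min, room temperature; percent inhibition fitted to 4-parameter Hill equation.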

[2] = Confirmatory screen GU Rhodamine qHTS for Zika virus inhibitors qHTS (AID 1347157); further: nearly all actives have a fitted effect of over 70% in size
In short: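 Percent inhibition derives from the 15-min fluorescence change (ex 480, em 540 nm), normalized to no-enzyme and no-inhibitor wells. Reactions contained 25 nM NS2B-NS3 complex and 1.5 microM substrate in 10 mM Tris-HCl pH 8.0.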

[3] = Confirmatory screen NINDS Rhodamine qHTS for Zika virus inhibitors (AID 1347161);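 further: purified Zika NS2B-NS3 protease with linked NS2B cofactor domain and Rhodamine110 peptide substrate; nearly all actives have a fitted effect of over 60% in size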
In short: (§1)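 Kinetic fluorescence (Ex 480 nm, Em 540 nm) over 15 min with 1.5 microM Rhodamine110 peptide and 25 nM linked protease.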

[4] = Tertiary RLuc qRT-PCR qHTS assay for Zika virus inhibitors (AID 1347169); further: nearly all actives have a fitted effect of over 55% in size; further: potency means the concentration at half of the fitted maximal effect; on activity change, negative = inhibition: top concentration of the series differs between compounds
In short: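 Inhibition of ZIKV-RLuc replication in Vero cells, read as Renilla luminescence 1-1.5 hrs after live-cell substrate addition, following 48-72 hrs infection at MOI 1-2 in presence of compound.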

[5] = qHTS to identify inhibitors of the type 1 interferon - major histocompatibility complex class I in skeletal muscle: primary screen against the NCATS Pharmaceutical Collection (AID 1347407);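 further: luminescence of HiBiT knocked into endogenous HLA-B as interferon-induced MHC class I level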
In short: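 A qHTS format is used: 8-point, 1:5 compound series with 46 uM top final concentration, applied alongside 4 ng/ml IFN-beta to HLA-B*08:01-HiBiT knock-in myoblasts. Luminescence is measured after 24 h treatment.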

[6] = qHTS to identify inhibitors of the type 1 interferon - major histocompatibility complex class I in skeletal muscle: primary screen against the NCATS Mechanism Interrogation Plate v5.0 (MIPE) Libary (AID 1347411); further: nearly all actives have a fitted effect of over 65% in size
In short: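 Luminescence from HiBiT-tagged endogenous HLA-B*08:01 served as the MHC class I read-out. CRISPR-engineered C25cl48 human myoblasts received 4.0 ng/ml IFN-beta plus compound for 24 hrs, with an 11-point, 1:3 series topping at 46 uM final.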

[7] = biological target: Protein phosphatase 1D (Homo sapiens) (UniProt O15297); assay: Rhodamine-PBP qHTS Assay for Modulators of WT P53-Induced Phosphatase 1 (WIP1) (AID 1347425)
Sequence of Protein phosphatase 1D (Homo sapiens) (O15297 whole entry, looked up): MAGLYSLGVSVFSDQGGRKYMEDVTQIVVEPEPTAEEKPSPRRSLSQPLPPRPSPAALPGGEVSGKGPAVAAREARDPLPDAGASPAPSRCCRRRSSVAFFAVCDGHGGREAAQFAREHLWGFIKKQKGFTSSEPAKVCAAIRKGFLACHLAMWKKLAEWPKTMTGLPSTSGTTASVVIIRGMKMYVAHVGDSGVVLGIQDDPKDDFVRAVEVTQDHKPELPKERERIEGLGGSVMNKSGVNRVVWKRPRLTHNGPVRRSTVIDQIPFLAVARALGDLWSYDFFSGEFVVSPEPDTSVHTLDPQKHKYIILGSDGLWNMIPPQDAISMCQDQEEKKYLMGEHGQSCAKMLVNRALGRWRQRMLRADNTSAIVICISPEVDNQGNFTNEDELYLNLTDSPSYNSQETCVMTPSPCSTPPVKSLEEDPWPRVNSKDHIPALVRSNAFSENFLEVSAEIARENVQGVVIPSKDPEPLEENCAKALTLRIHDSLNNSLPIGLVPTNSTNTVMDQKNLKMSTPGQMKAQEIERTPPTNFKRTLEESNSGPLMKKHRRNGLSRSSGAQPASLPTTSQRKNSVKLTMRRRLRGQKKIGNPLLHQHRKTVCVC
In short: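 5 nM WIP1 + 10 uM Rh-PBP, 50 mM Tris pH 7.5, 30 mM MgCl2, 1 mM TCEP, 0.1 mM EGTA, BSA; cpds pinned, 1 hr RT; + 10 uM phosphopeptide; fluorescence 1-min reads x 11 min; delta = f1 - f0.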

[8] = system: Zika virus NS2B-NS3 protease (linked construct); assay: Primary screen NINDS Rhodamine qHTS for Zika virus inhibitors (AID 1347160); conditions: outcome: dose series up to 57.1 µM unless noted; further: nearly all actives have a fitted effect of over 55% in size
In short: as §1

[9] = biological target: Protein phosphatase 1D (Homo sapiens) (UniProt O15297); assay: RapidFire Mass Spectrometry qHTS Assay for Modulators of WT P53-Induced Phosphatase 1 (WIP1) (AID 1347424);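 further: amount of dephosphorylated VEPPL-S-QETFS peptide product formed by WIP1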
In short: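 WIP1 (10 nM final) was preincubated 1 h at room temperature with compounds in Tris-HCl pH 7.5, 30 mM MgCl2, TCEP, EGTA, BSA; 2 uM VEPPL-pS-QETFS phosphopeptide was added for 5 min, quenched with formic acid, and dephosphorylated product quantified by RapidFire MS.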

[10] = biological target: Lysine-specific demethylase 5B (Homo sapiens) (UniProt Q9UGL1); assay: Optimization screen for KDM5B Histone Demethylases FDH coupled qHTS against the LOPAC library (AID 1347166); conditions: KDM5B demethylation, FDH-coupled NADH fluorescence (FDH is formaldehyde dehydrogenase); at 57.5 µM (top of the series)
Sequence of Lysine-specific demethylase 5B (Homo sapiens) (Q9UGL1 whole entry, looked up): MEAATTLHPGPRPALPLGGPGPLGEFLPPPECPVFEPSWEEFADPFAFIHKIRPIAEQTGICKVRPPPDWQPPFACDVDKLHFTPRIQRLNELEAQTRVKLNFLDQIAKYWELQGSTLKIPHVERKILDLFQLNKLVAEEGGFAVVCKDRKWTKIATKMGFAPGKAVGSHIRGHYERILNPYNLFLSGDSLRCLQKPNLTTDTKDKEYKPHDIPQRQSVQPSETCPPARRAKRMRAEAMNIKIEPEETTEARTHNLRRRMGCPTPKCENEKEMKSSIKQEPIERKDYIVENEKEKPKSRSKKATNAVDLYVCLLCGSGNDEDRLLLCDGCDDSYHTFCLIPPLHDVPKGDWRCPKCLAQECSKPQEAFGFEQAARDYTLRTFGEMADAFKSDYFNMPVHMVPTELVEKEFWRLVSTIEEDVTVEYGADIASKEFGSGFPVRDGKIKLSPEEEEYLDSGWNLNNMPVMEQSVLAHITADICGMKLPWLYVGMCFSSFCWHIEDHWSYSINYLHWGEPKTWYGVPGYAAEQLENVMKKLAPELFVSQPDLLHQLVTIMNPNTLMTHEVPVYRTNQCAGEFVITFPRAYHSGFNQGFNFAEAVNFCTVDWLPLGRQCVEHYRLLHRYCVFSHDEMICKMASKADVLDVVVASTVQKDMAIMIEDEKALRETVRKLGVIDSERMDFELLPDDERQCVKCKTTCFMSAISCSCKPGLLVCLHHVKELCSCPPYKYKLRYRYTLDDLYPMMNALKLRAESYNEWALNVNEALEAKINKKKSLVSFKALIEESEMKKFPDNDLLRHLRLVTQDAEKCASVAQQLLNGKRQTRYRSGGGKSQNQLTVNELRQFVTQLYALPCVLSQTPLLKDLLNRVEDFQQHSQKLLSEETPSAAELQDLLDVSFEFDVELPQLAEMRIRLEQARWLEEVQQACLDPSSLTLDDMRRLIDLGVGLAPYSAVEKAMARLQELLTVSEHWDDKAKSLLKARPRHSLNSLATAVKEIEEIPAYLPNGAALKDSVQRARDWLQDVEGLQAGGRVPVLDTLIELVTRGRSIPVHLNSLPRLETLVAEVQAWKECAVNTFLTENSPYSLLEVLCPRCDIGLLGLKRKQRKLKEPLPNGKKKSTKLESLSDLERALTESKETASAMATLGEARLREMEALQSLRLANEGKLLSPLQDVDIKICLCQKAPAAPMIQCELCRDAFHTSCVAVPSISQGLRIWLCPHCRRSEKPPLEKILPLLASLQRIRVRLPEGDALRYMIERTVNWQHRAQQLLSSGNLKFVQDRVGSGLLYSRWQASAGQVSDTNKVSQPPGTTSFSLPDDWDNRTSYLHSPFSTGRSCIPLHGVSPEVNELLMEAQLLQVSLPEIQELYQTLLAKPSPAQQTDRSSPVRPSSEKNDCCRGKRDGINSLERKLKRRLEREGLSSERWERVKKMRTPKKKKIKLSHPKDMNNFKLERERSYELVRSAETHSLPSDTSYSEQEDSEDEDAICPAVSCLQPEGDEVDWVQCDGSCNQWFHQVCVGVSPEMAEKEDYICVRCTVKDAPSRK
In short: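 KDM5BDeltaAP (200nM final) preincubated 10 min with compound, then 12.5uM H3K4Me3, 25uM a-ketoglutarate, ascorbate, Fe(II), NAD+ and FDH added; 50mM HEPES pH 7.5, 0.01% Tween-20. NADH fluorescence (340/450 nm) change over 30 min, room temperature.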

[11] = Validation qHTS assay for inhibitors of Activation Induced Cytidine Deaminase (AID): UDG Counterscreen signal (AID 1347427)
In short: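 Counterscreen read of UDG activity (2 U/mL, 4/3x) in the FRET deamination format with AID (1 uM, 4/3x), DJC20/DJC23 substrates (250 nM, 4x), 4 h at room temperature. NaOH stop, fluorescence at 560 ex/665 em.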

[12] = Vero cells viability qHTS for Zika virus inhibitors (AID 1347167)
In short: (§2)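 Counter-screen for cytotoxicity of hits from NS2B-NS3 protease qHTS. Overnight-attached cells (2.5 x 10^5 cells/mL, DMEM/4% FBS) were dosed in titration, incubated 24 to 48 hours, then assayed by CellTiter Glo.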

[13] = HepG2 cells viability qHTS for Zika virus inhibitors (AID 1347168)
In short: as §2

[14] = system: Zika virus NS2B-NS3 protease (unlinked complex); assay: Primary screen GU Rhodamine qHTS for Zika virus inhibitors: Unlinked NS2B-NS3 protease assay (AID 1347159); further: nearly all actives have a fitted effect of over 60% in size
In short: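 A qHTS format was used, with compound concentrations ranging up to 114 microM. Each compound was preincubated with 25 nM NS2B-NS3 protease, and the substrate was then added at 1.5 microM. Curves were fitted with a 4-parameter Hill model.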

## COc1ccc(-c2ccc3cc(C(=O)O)ccc3c2)cc1C12CC3CC(CC(C3)C1)C2
[1]
  Potency: inactive
[2]
  outcome: inactive
[3]
  Potency: inactive
[4]
  activity change, negative = inhibition: -1.33% [at 5.25 µM]
[5]
  Potency: inactive
[6]
  Potency: inactive
[7]
  outcome: inactive

## CC1=NN(c2ccccc2)C(=O)C1
[1]
  Potency: inactive
[8]
  outcome: inactive
[5]
  Potency: inactive
[6]
  Potency: inactive
[9]
  outcome: inactive
[7]
  outcome: inactive

## CC(=O)[C@H]1CC[C@H]2[C@@H]3CCC4=CC(=O)CC[C@]4(C)[C@H]3CC[C@]12C
[1]
  Potency: inactive
[10]
  activity, negative = inhibition: -4.17%
[11]
  outcome: inactive

## Nc1nc(=S)c2[nH]cnc2[nH]1
[1]
  Potency: inactive
[12]
  Potency: inactive
[13]
  Potency: inactive
[4]
  Potency: 4.15 µM (active) and 3.3 µM (active)
[5]
  Potency: inactive
[6]
  Potency: inactive
[7]
  outcome: inactive

## CC[C@H](C)C(=O)O[C@H]1C[C@@H](C)C=C2C=C[C@H](C)[C@H](CC[C@@H]3C[C@@H](O)CC(=O)O3)[C@H]21
[1]
  Potency: inactive
[14]
  Potency: inactive
[8]
  outcome: inactive [at 33.1 µM]
[5]
  Potency: inactive
[6]
  Potency: inactive
[9]
  outcome: inactive
[7]
  outcome: inactive

## Cc1onc(-c2ccccc2Cl)c1C(=O)N[C@@H]1C(=O)N2[C@@H]1SC(C)(C)[C@@H]2C(=O)O
[1]
  Potency: inactive
[14]
  Potency: inactive
[8]
  outcome: inactive
[5]
  Potency: inactive
[9]
  outcome: inactive
[7]
  outcome: inactive

## COc1cc2c(Nc3ccc(Br)cc3F)ncnc2cc1OCC1CCN(C)CC1
[1]
  Potency: inactive
[14]
  Potency: inactive
[8]
  outcome: inactive
[5]
  Potency: inactive
[7]
  outcome: inactive

Reference: PubChem BioAssay (NCATS)
